Inconclusive results are not listed. Calls of active or inactive are those of the source. How the source made its calls, unless noted: active means hit-call score of the fitted dose curve at least 0.9, where 1 is the maximum; inactive means score below 0.9.
What was measured:
[1] = target: Estrogen receptor (Homo sapiens) (UniProt P03372); assay: CCTE_Deisenroth_AIME_96WELL_LUC_Active: CCTE's 96-well Estrogen Receptor Transactivation Assay with AIME metabolic competence (ERTA luciferase; metabolism positive), Deisenroth Lab (AID 2284023; active means hit-call score of the fitted dose curve at least 0.9, where 1 is the maximum)
Outline: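 Metabolism-positive mode: induced rat hepatic S9 in alginate microspheres conditions test solutions (0.002 - 200 uM, 10 points) for 2 hours. VM7Luc4E2 ER luciferase reporter cells then exposed 24 h; positive-direction fit against 17beta-estradiol, n=4 typical.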

[2] = target: Estrogen receptor (Homo sapiens) (UniProt P03372); assay: CCTE_Deisenroth_AIME_96WELL_LUC_Inactive: CCTE's 96-well Estrogen Receptor Transactivation Assay without AIME metabolic competence (ERTA luciferase; metabolism negative), Deisenroth Lab (AID 2284025; active means hit-call score of the fitted dose curve at least 0.9, where 1 is the maximum)
Outline: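 Metabolism-negative arm: chemicals (0.002–200 uM, 10 points) incubated 2 h with alginate-water microspheres, then medium moved onto VM7Luc4E2 cells for 24 h luciferase read-out. Positive direction vs 17beta-estradiol; n≥4 experiments.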

[3] = CCTE_Deisenroth_AIME_96WELL_CTox_Active: Cytotoxicity Assessment (CTOX) in CCTE's 96-well Estrogen Receptor Transactivation Assay with AIME metabolic competence (metabolism positive), Deisenroth Lab (AID 2284028; active means hit-call score of the fitted dose curve at least 0.9, where 1 is the maximum)
Outline: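 Cytotoxicity in VM7Luc4E2 breast cells after 24 h exposure to medium from a 2 h metabolic pre-incubation with induced rat hepatic S9 in alginate microspheres; fluorescent live-cell protease readout, 10-point series 0.002–200 uM, n=4.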

[4] = CCTE_Shafer_MEA_dev_firing_rate_mean: CCTE's Neural Network Formation Assay for Mean Firing Rate, Shafer Lab (AID 2284031);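 further: curve fitted for loss of firing so AC50 reflects decreased mean firing rate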
Outline: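 Extracellular spike frequency, AUC over DIV 5–12 recordings, in rat cortical neuron MEA cultures dosed from plating; loss direction vs DMSO.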

[5] = CCTE_Shafer_MEA_dev_per_burst_spike_percent: CCTE's Neural Network Formation Assay for Percent of Spikes in a Burst, Shafer Lab (AID 2284032);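 further: fitted as a decrease in burst spike percentage below DMSO baseline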
Outline: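 Value is trapezoidal AUC over recordings on days 5, 7, 9 and 12 of the well-mean fraction of spikes falling in single-electrode bursts; rat cortical cultures exposed continuously from plating, treatment renewed DIV 5 and 9, fitted downward against DMSO.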

[6] = CCTE_Shafer_MEA_dev_active_electrodes_number: CCTE's Neural Network Formation Assay for Number of Active Electrodes, Shafer Lab (AID 2284040; active means hit-call score of the fitted dose curve at least 0.9, where 1 is the maximum;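 further: potency for loss of active electrodes versus DMSO so lower counts are hits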)
Outline: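 Developing rat cortical networks on MEAs, exposed DIV 0–12. Value is the AUC of active-electrode counts (≥5 spikes/min) from days 5, 7, 9, 12, relative to DMSO.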

[7] = CCTE_Shafer_MEA_dev_burst_rate: CCTE's Neural Network Formation Assay for Burst Rate, Shafer Lab (AID 2284042);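 further: potency for loss of burst rate below DMSO control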
Outline: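 Developmental network assay measuring how 12-day exposure of rat cortical neuron cultures alters bursting on extracellular MEA recordings. Values are AUC of well-mean burst rate across four recording days, relative to DMSO vehicle.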

[8] = CCTE_Shafer_MEA_dev_bursting_electrodes_number: CCTE's Neural Network Formation Assay for Number of Bursting Electrodes, Shafer Lab (AID 2284043; active means hit-call score of the fitted dose curve at least 0.9, where 1 is the maximum;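 further: potency is for loss of bursting electrodes relative to DMSO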)
Outline: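 Number of electrodes reaching ≥1 burst every 2 min was recorded at DIV 5, 7, 9 and 12 and collapsed as trapezoidal area under the curve. Cultures were rat cortical neurons on MEA plates, dosed continuously from plating with medium and treatment refreshed on DIV 5 and 9.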

[9] = CCTE_Shafer_MEA_dev_per_burst_interspike_interval: CCTE's Neural Network Formation Assay for Burst Interspike Interval, Shafer Lab (AID 2284044);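 further: potency for a decrease of within-burst interspike interval below DMSO level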
Outline: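 Neurons from rat cortex plated onto PEI-coated MEA wells with laminin […] at 1.5 x 10^5 cells/well, then treated from day 0. Media and compound fully replaced on DIV 5 and 9. Extracellular spontaneous firing recorded four times; interspike interval per burst summarised as AUC.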

[10] = CCTE_Shafer_MEA_dev_interburst_interval_mean: CCTE's Neural Network Formation Assay for Mean Interburst Interval, Shafer Lab (AID 2284046);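 further: well-mean interburst interval of bursting electrodes as AUC over four recording days; curve fitted for decrease in interburst interval relative to DMSO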
Outline: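 Network formation assay in primary rat cortical cultures, exposed from DIV 0 to 12. Mean interburst interval per well, integrated as AUC over four recordings.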

[11] = CCTE_Shafer_MEA_dev_inter_network_spike_interval_mean: CCTE's Neural Network Formation Assay for Mean Inter-network Spike Interval, Shafer Lab (AID 2284047)
Outline: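 Compound was given at plating to primary rat cortical neurons and renewed with full medium changes on DIV 5 and 9. Extracellular activity was recorded on days 5, 7, 9, 12; AUC values were fitted for loss relative to DMSO control.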

[12] = CCTE_Shafer_MEA_dev_network_spike_number: CCTE's Neural Network Formation Assay for Number of Network Spikes, Shafer Lab (AID 2284048);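 further: synchronized bursts across electrodes counted on days 5 7 9 12 and integrated as AUC; fit as a loss of signal meaning fewer network spikes than DMSO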
Outline: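 Number of network spikes (coordinated firing across electrodes) recorded on days 5, 7, 9 and 12 and summarised as area under the curve. Rat cortical cultures on MEA, continuous compound exposure with full medium/treatment exchange at DIV 5 and 9.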

[13] = CCTE_Shafer_MEA_dev_network_spike_peak: CCTE's Neural Network Formation Assay for Mean Number of Electrodes in Network Spike, Shafer Lab (AID 2284049);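 further: fitted for loss of signal meaning fewer electrodes in network spikes than DMSO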
Outline: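 Rat cortical primary culture, 1.5 x 10^5 cells/well, 48-well MEA (16 electrodes/well). Dosing day 0 through DIV 12, full media/compound exchange DIV 5, 9. AxIS adaptive spike detection; AUC over days 5/7/9/12; loss-of-signal vs DMSO.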

[14] = CCTE_Shafer_MEA_dev_network_spike_duration_std: CCTE's Neural Network Formation Assay for Standard Deviation of Network Spike Duration, Shafer Lab (AID 2284052);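 further: area under curve of spike duration SD across recording days 5 to 12; hits are decreases in network spike duration SD versus DMSO vehicle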
Outline: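 Developing networks of rat cortical neurons were exposed over twelve days in vitro on 48-well MEA plates. Trapezoidal AUC of recordings (DIV 5–12) was analysed for signal loss relative to DMSO vehicle.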

[15] = CCTE_Shafer_MEA_dev_per_network_spike_spike_number_mean: CCTE's Neural Network Formation Assay for Mean Number of Spikes in a Network Spike, Shafer Lab (AID 2284053);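 further: fitted as decrease in spikes per network spike relative to DMSO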
Outline: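 First, rat cortical cells (1.5 x 10^5/well) were seeded onto MEA wells; second, dosing began at plating and was refreshed on DIV 5 and 9; finally, network-spike spike counts across DIV 5–12 were summarized as AUC.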

[16] = CCTE_Shafer_MEA_dev_per_network_spike_spike_percent: CCTE's Neural Network Formation Assay for Percent of Spikes in a Network Spike, Shafer Lab (AID 2284054)
Outline: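 Metric: fraction of spikes falling in a 0.05 s window at network-spike peaks. Recordings were made on days 5, 7, 9 and 12 and collapsed by trapezoidal AUC. Cultures were rat cortical neurons on MEA plates, dosed continuously from plating, re-dosed at media changes.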

[17] = CCTE_Shafer_MEA_dev_LDH: CCTE's Lactate Dehydrogenase Assay for Cytotoxicity in the Neural Network Formation Assay, Shafer Lab (AID 2284068; active means hit-call score of the fitted dose curve at least 0.9, where 1 is the maximum;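 further: exposure for twelve days from plating with re-dosing on DIV 5 and 9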)
Outline: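 Developing rat cortical networks on MEA plates are exposed to compound for 12 days from plating. LDH activity is measured spectrophotometrically, with DMSO as baseline.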

[18] = CCTE_Shafer_MEA_dev_AB: CCTE's Alamar Blue Assay for Cytotoxicity in the Neural Network Formation Assay, Shafer Lab (AID 2284083; active means hit-call score of the fitted dose curve at least 0.9, where 1 is the maximum;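 further: resazurin reduction fluorescence as viability of cultured neurons; twelve days of exposure from plating with re-dosing on DIV 5 and 9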)
Outline: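 Cytotoxicity companion to the developmental MEA: primary rat cortical neurons, 12-day exposure starting day 0, compound refreshed DIV 5 and 9; resazurin fluorescence, fitted against DMSO vehicle.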

[19] = UKN2_HCS_IMR90_neural_migration: University of Konstanz (UKN) Leist Lab Neural Crest Cell Migration Assay in human induced IMR90 Pluripotent Stem Cells (UKN2) (AID 2284204); settings: actives raise or lower the signal
Outline: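 High-content imaging of calcein-AM and Hoechst stained cells quantifies migration into a stopper-defined gap after 24 h compound exposure. Neural crest cells from IMR90 iPSC migrated 24 h in EGF/FGF N2-S medium before dosing; DMSO baseline.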

[20] = IUF_NPC1b_proliferation_BrdU_72hr: Leibniz Research Institute for Environmental Medicine (IUF) 72-hour Neural Progenitor Cell Bromodeoxyuridine (BrdU) Proliferation Assay (NPC1b) (AID 2284207)
Outline: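 Human fetal cortex-derived (GW 16-19) neural progenitor spheres, 0.25-0.35 mm, one per well in EGF/FGF proliferation medium, exposed to compound for 72 h at 37C, pH 7.2-7.6. BrdU incorporation over the final 16 h read by luminescence ELISA, relative to DMSO.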

[21] = IUF_NPC1a_proliferation_area_72hr: Leibniz Research Institute for Environmental Medicine (IUF) 72-hour Neural Progenitor Cell Proliferation Area Assay (NPC1a) (AID 2284208)
Outline: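 Spheres of 0.3 mm are plated singly in growth-factor medium and exposed from day 0. After three days at 37C and 5% CO2, sphere area is measured by phase contrast imaging, with activity referenced to DMSO.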

[22] = IUF_NPC1_viability_72hr: Viability Assessment at 72 hours in the Leibniz Research Institute for Environmental Medicine (IUF) Neural Progenitor Cell Proliferation Assay (NPC1) (AID 2284209)
Outline: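 Three-day continuous exposure of human neural progenitor spheres under EGF/FGF-driven proliferation; cell viability scored by alamar blue signal versus DMSO.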

[23] = CCTE_Mundy_HCI_Cortical_Synap_Neur_Matur_NeuriteSpotCountPerNeuriteLength: CCTE's Synaptogenesis and Neurite Maturation Assay in rat cortical cells for Neurite Spot Count per Neurite Length, Mundy Lab (AID 2284210)
Outline: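 Synaptophysin spots per unit neurite length, measured by automated imaging of MAP2/synaptophysin/Hoechst-stained neurons. Cultures from rat cortex received chemical at DIV 7 with media change through DIV 12; glial growth arrested by AraC at DIV 5; DMSO baseline.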

[24] = CCTE_Mundy_HCI_Cortical_Synap_Neur_Matur_BPCount: CCTE's Synaptogenesis and Neurite Maturation Assay in rat cortical cells for Branch Point Count, Mundy Lab (AID 2284211)
Outline: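 In this multiplexed morphology assay, cortical cells from rat receive chemicals at DIV 7 and are fixed at DIV 12, then immunostained and imaged; branch points are counted, with DMSO as baseline.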

[25] = CCTE_Mundy_HCI_Cortical_NOG_NeuriteCount: CCTE's Neurite Outgrowth Assay in rat cortical cells for Neurite Count, Mundy Lab (AID 2284212);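 further: cells fixed about two days after chemical exposure began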
Outline: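 Rat cortical primary cells; compound added 2 h post-plating, 1/10 dilution of working solution. Anti-betaIII-tubulin/AF488 ICC; ArrayScan neurite count vs DMSO.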

[26] = CCTE_Mundy_HCI_Cortical_NOG_NeuriteLength: CCTE's Neurite Outgrowth Assay in rat cortical cells for Neurite Length, Mundy Lab (AID 2284213);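 further: neurites imaged about 48 to 50 h after chemical exposure began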
Outline: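 First, rat primary cortical cells were plated and, 2 h later, given test chemical as a 1/10 dilution. Finally, βIII-tubulin immunostaining enabled automated imaging of neurite length.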

[27] = CCTE_Mundy_HCI_Cortical_Synap_Neur_Matur_NeuriteSpotCountPerNeuron: CCTE's Synaptogenesis and Neurite Maturation Assay in rat cortical cells for Neurite Spot Count per Neuron Count, Mundy Lab (AID 2284215)
Outline: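 Rat cortical primary cultures; AraC DIV 5 to arrest glia; dosing + media change DIV 7; fixed DIV 12. Anti-MAP2/anti-synaptophysin, Hoechst nuclei; HCI puncta count per neuron, positive fitting direction vs DMSO.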

[28] = CCTE_Mundy_HCI_Cortical_Synap_Neur_Matur_NeuriteCount: CCTE's Synaptogenesis and Neurite Maturation Assay in rat cortical cells for Neurite Count, Mundy Lab (AID 2284222)
Outline: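 In this multiplexed morphology readout, rat primary cortical neurons are fixed at DIV 12 following dosing at DIV 7 and stained for MAP2, synaptophysin and nuclei. High-content image analysis yields neurite count.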

[29] = CCTE_Mundy_HCI_Cortical_Synap_Neur_Matur_CellBodySpotCount: CCTE's Synaptogenesis and Neurite Maturation Assay in rat cortical cells for Cell Body Spot Count, Mundy Lab (AID 2284223)
Outline: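 Rat cortical neurons; AraC @ DIV 5; dose + media change DIV 7; fix DIV 12; anti-MAP2/anti-synaptophysin IF, Hoechst; HCI count of soma synaptophysin puncta/neuron; DMSO = negative control.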

[30] = CCTE_Mundy_HCI_hNP1_Pro_ResponderAvgInten: CCTE's Proliferation Assay in human neuroprogenitor cells, Mundy Lab (AID 2284224; active means hit-call score of the fitted dose curve at least 0.9, where 1 is the maximum;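 further: human neural progenitor cells hNP1 derived from WA09 embryonic stem cells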)
Outline: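 Proliferation was scored as BrdU labelling intensity in human neural progenitors derived from WA09 embryonic cells, measured 26.25 hours after chemical dosing. Activity was fitted relative to DMSO.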

[31] = UKN2_HCS_IMR90_cell_viability: Viability Assessment in the University of Konstanz (UKN) Leist Lab Neural Crest Cell Migration Assay in human induced IMR90 Pluripotent Stem Cells (UKN2) (AID 2284233);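 further: cells exposed to compound for 24 h after a 24 h migration phase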
Outline: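 After calcein-AM/Hoechst staining, viability is quantified by high-content fluorescence imaging, relative to DMSO, in iPSC (IMR90)-derived neural crest cells. Exposure lasts 24 h, starting after a 24 h migration period on PLO/laminin/fibronectin coating.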

[32] = CCTE_Mundy_HCI_Cortical_NOG_NeuronCount: CCTE's Neurite Outgrowth Assay in rat cortical cells for Neuron Count, Mundy Lab (AID 2284236; active means hit-call score of the fitted dose curve at least 0.9, where 1 is the maximum;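 further: neurons counted by imaging betaIII-tubulin and Hoechst stained cortical cells; cells exposed to compound for about 48 hours before fixation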)
Outline: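 Read-out: neuron number by high-content imaging of betaIII-tubulin (Alexa Fluor-488) and Hoechst-labelled rat primary cortical cells.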

[33] = CCTE_Mundy_HCI_Cortical_NOG_BPCount: CCTE's Neurite Outgrowth Assay in rat cortical cells for Branch Point Count, Mundy Lab (AID 2284237);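 further: branch points counted about two days after chemical exposure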
Outline: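 Measured 50.33 h after dosing, this morphology endpoint uses rat primary cortical cultures labelled for betaIII-tubulin. Branch points are quantified by high-content imaging, with DMSO as negative control and baseline.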

Measured: AC50

Estrogen receptor (Homo sapiens), sequence (P03372 whole entry, looked up): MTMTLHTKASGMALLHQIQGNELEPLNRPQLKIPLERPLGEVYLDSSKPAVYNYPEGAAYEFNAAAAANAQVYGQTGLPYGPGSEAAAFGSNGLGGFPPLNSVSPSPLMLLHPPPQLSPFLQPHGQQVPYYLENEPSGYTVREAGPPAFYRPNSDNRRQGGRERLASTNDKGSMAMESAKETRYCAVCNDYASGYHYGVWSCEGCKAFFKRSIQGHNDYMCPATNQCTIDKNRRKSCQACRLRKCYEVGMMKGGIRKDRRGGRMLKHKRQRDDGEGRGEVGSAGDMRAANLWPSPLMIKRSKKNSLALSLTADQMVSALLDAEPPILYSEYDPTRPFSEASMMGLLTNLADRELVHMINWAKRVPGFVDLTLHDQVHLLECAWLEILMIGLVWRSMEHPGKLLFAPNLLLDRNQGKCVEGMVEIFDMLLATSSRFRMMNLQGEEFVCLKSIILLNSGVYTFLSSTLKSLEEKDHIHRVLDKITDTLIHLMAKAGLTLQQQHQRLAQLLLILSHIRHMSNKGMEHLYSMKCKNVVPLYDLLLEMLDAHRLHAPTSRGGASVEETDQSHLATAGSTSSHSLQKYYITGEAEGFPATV

c1ccc(CCCc2ccccc2)cc1
inactive: [1] | [3]
active: [2] 37.4 µM

BrC1CC(Br)CC(Br)CC(Br)CC(Br)CC(Br)C1 (stereo not drawn)
inactive: [11] | [21] | [22] | [31]
active: [4] 8.92 µM | [5] 4.4 µM | [6] 6.75 µM | [7] 4.73 µM | [8] 5.42 µM | [9] 8.48 µM | [10] 4.31 µM | [12] 8.72 µM | [13] 7.04 µM | [14] 5.04 µM | [15] 4.17 µM | [16] 6.85 µM | [17] 10.6 µM | [18] 12.6 µM | [19] 5.5 µM | [20] 8.81 µM | [23] 3.49 µM | [24] 3.17 µM | [25] 8.41 µM | [26] 8.28 µM | [27] 3.23 µM | [28] 4.27 µM | [29] 3.8 µM | [30] 7.21 µM | [32] 9.27 µM | [33] 8.4 µM

From PubChem BioAssay (EPA / NIEHS)
